In ChEMBL document CHEMBL4513216, “Probing the Open Global Health Chemical Diversity Library for Multistage-Active Starting Points for Next-Generation Antimalarials” (ACS Infect Dis, 2020):
The campaign covered roughly 69,000 compounds. About 8,600 (12%) showed an effect of 50% or more. This excerpt belongs to a sample that is enriched for strong results.

Tested on: Plasmodium berghei
Assay: Screen against P. berghei liver stage (PbLuc), transformed with Luciferase, at 10uM
Assay type: functional, HepG2
Conditions: tested at 10 uM

Row | SMILES | INHIBITION [%]
1 | COCc1cnc2n1CCN(C(=O)c1cn(C)c3ccccc13)C2C (configuration not stated) | 16.8
2 | CNC(=O)c1cc2c(nc1N(C)C)CCN(S(=O)(=O)N(C)C)CC2 | 44.8
3 | Cc1nc(CN2CCO[C@@H]3CN(Cc4ccccn4)CC[C@@H]3C2)cs1 | 42.3
4 | Cc1cc(C2CCCN2C(=O)NCc2cccc(F)c2)on1 (configuration not stated) | 23.2
5 | Cc1ccc(NCc2ccccc2C#N)cc1-n1cnnn1 | 10.6
6 | Cn1nnc2c1CCN(Cc1ccco1)C2COCc1ccccc1 (configuration not stated) | -48.4
7 | O=C(c1ccccc1)N1CCO[C@@H]2CN(Cc3ccc[nH]3)C[C@@H]2C1 | 35.8
8 | c1ccc(CN2CCC3(CC2)CN(c2ccccn2)CCO3)nc1 | -6.97
9 | c1cncc(CN(Cc2ccc(-n3ccnc3)cc2)CC2CCCO2)c1 (configuration not stated) | 23.2
10 | CC(=O)N1CCN(Cc2ccc(C)o2)CC2(CC(=O)N(C)C2)C1 (configuration not stated) | 3.81
11 | CN1CCN(C(CNC(=O)c2ccc(Cl)cc2F)c2cccs2)CC1 (configuration not stated) | 66.7
12 | O=C(NC1CCCC1)c1cc2c(s1)CCN2C(=O)c1ccccc1 | 55.9
13 | Cc1ncsc1CN1C[C@@H](O)[C@](O)(CNC(=O)c2ccccn2)C1 | 18.9
14 | CCCc1nc(NCCCOCC)c2c(n1)c(C)nn2CC | -1.4
15 | O=C(O)CCc1ccc(S(=O)(=O)Nc2cnn(CC3CC3)c2)cc1 | 5.51
16 | COc1c(C)cnc(CNCC(C)C)c1C | 11.95
17 | COCC1(C(=O)N[C@H]2CN(c3ccnc(C)c3)C[C@@H]2C2CC2)CCC1 | 51.3
18 | CC(C)N(C(=O)Cn1cc(Cl)cn1)c1ccccc1 | 21.8
19 | CCN(CC)Cc1nnc2sc(C(C)Oc3ccccc3)nn12 (configuration not stated) | -2.93
20 | O=c1[nH][nH]cc1-c1ccnc(NCCN2CCCC2)n1 | 25.3
21 | COC(=O)C(CNC(=O)Nc1nncs1)Cc1ccc(O)cc1 (configuration not stated) | 51
22 | CSc1ccc(C(=O)N2CC(=O)N(CC(C)(C)C)CC(O)C2)cc1 (configuration not stated) | 37.4
23 | CSCCN1CCC(NC(=O)OC(C)(C)C)CC1 | -19.7
24 | CC1CCCN(Cc2ccnc(-c3cccnc3)n2)C1 (configuration not stated) | -6.92
25 | O=C(c1ccc[nH]1)N1CCCC(c2cc(C(F)(F)F)[nH]n2)C1 (configuration not stated) | 54.4
26 | CCOc1ccccc1OC1CCN(C(=O)c2cnns2)CC1 | 44.1

Row | SMILES | INHIBITION [%]
27 | CC(C)CNC(=O)c1ccc2c(c1)nc1n2CCN(Cc2ccco2)C1 | 18.4
28 | CSc1ccc(C(=O)C2CCCN(C(=O)CCn3cnnn3)C2)cc1 (configuration not stated) | 5.91
29 | Cc1cc(C)nc(NC2CC(=O)N(C(C)(C)C)C2)n1 (configuration not stated) | 31.2
30 | O=C(CCCOCc1ccccc1)N1CCCC(c2ncc[nH]2)C1 (configuration not stated) | 6.11
31 | COCCN1C(=O)CO[C@H]2CN(Cc3ccccc3OC)C[C@H]21 | -17.2
32 | Cc1ccc(S(=O)(=O)N[C@H](CO)C(C)C)cc1N(C)C | 6.94
33 | CCN(CC)c1ncc(CNC2CCc3nc(C(C)C)nn3C2)s1 (configuration not stated) | -3.54
34 | Cc1ccc(C(=O)N2CCN(Cc3ccsc3)CC2)n1C | 9.32
35 | Cc1ccc(C(=O)N2[C@@H]3CC[C@H]2CC(=O)N(C)C3)c(=O)[nH]1 | -1.85
36 | Cc1nc(CNc2cccc(Cl)c2Cl)cs1 | 50
37 | Cc1ccc(N2CC[C@@H]3[C@@H]2CCN3C(=O)Cc2ccsc2)nn1 | 55.7
38 | COc1ccc(C2CC(=O)Nc3c2cnn3C2CCCC2)cc1 (configuration not stated) | -9.67
39 | Cc1nccn1CC1CCCN(C(=O)c2cnn(C)c2)C1 (configuration not stated) | 20.4
40 | CCn1cnnc1C1CCN(C(=O)c2ccc(Cl)cc2OC)CC1 | 25.1
41 | CN(CC(=O)N(C)C1CCCCC1)C1CCc2ccccc21 (configuration not stated) | 37.2
42 | O=S(=O)(c1cccnc1)N1CCN(CCn2ccnc2)CC1 | -0.113
43 | CCN(c1ccc(C(=O)NCc2ccnc(C)n2)cc1)C(C)C | 0.433
44 | COc1ccnc(CNc2nc(C)nc(C)c2C)c1 | -27.6
45 | CC(CN1CCOC1=O)NC(=O)c1cccc(Cl)c1Cl (configuration not stated) | -28.9
46 | O=C(c1cscn1)N1CCc2ncnc(-c3ccncc3)c2CC1 | -7.24
47 | Fc1ccc(N2CCN(CCCc3cn[nH]c3)CC2)cc1 | 31.6
48 | CCc1c(C)nc2cc(C3CCN(CCc4ccccc4)C3)nn2c1O (configuration not stated) | 83.3
49 | CNC(=O)c1nc(COc2ccc3c(c2)OCO3)no1 | 53.7
50 | CC1CN(Cc2ccc(-n3cccn3)cc2)CCO1 (configuration not stated) | -15.5
51 | CCN(CC(C)C#N)C(=O)CNc1cc(Cl)ccc1C(N)=O (configuration not stated) | 17.5
52 | COc1ccc(CN2CC(O)CN(C(=O)OCC(C)C)CC2=O)cc1 (configuration not stated) | 15.4
